From paper PMC5700166

Assays:
Assay in all cases: protein-binding microarray (PBM); PBM: ~300 nM protein, 6 mM HEPES pH 7.8, 80 mM KCl, 0.5 mM EDTA, 0.5 mM EGTA, 6% glycerol, 35 ng/ul poly-dIdC, 1% milk, 1 h, room temperature; Ap Aiptasia and Nv Nematostella (sea anemones) / Co Capsaspora / Aq Amphimedon (sponge) / Dm Drosophila / Hu human; RHD is the Rel homology domain; high values mean tight binding
Settings in all cases: dsDNA, one strand shown
GST-Ap-NF-kB RHD = molecular target: T1, GST-Ap-NF-kB RHD (Exaiptasia pallida (Aiptasia), UniProt A0A913YAJ5 2-422)
T1 sequence: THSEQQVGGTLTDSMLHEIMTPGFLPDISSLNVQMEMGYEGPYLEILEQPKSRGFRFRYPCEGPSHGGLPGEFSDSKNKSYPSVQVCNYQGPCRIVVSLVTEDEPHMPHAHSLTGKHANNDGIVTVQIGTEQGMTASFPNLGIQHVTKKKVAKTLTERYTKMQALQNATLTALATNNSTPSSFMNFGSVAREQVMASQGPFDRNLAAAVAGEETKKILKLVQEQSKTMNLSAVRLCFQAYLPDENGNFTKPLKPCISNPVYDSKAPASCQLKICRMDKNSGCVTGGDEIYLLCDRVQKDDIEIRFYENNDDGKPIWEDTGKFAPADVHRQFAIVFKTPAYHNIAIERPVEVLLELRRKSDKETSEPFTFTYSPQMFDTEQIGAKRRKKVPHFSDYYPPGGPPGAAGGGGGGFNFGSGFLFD

[1] = molecular target: T2, GST-Nv-NF-kB (Cys allele) (Nematostella vectensis, UniProt E5G601 2-411)
T2 sequence: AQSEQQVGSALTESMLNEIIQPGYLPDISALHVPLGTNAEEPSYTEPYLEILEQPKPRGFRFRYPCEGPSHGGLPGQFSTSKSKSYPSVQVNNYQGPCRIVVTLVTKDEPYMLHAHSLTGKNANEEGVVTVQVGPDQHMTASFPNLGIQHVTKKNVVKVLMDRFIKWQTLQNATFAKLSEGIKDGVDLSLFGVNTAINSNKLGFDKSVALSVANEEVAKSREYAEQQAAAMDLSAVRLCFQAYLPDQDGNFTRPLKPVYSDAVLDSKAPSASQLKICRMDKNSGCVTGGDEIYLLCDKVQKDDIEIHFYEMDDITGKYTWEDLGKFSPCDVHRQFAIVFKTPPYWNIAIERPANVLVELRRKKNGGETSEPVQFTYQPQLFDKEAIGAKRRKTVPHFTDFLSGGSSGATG

GST-Co-NF-kB = molecular target: T3, GST-Co-NF-kB (Capsaspora owczarzaki, UniProt F1ARL5 200-546)
T3 sequence: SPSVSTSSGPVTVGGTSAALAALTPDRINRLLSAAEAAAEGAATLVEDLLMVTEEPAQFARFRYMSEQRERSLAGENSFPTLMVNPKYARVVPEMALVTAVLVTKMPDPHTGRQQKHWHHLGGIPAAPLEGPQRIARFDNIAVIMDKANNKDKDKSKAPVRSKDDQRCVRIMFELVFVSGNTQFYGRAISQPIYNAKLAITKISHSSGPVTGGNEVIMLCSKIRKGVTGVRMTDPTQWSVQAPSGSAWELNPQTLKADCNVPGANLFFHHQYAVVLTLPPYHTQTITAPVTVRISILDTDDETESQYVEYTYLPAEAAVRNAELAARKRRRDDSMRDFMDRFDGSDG

GST-Dm-Relish = molecular target: T4, GST-Dm-Relish (Drosophila melanogaster, UniProt Q94527 99-473)
T4 sequence: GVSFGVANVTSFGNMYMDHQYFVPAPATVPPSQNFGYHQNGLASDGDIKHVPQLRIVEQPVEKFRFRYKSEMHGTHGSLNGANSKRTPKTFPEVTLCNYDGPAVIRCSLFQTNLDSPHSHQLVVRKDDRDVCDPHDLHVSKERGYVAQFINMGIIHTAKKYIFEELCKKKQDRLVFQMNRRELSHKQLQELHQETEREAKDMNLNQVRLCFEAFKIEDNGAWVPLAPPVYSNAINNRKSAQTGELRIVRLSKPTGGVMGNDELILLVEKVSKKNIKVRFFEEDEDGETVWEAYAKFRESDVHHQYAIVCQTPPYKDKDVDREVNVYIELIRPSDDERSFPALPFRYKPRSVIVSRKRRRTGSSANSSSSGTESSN

GST-Aq-NF-kB = molecular target: T5, GST-Aq-NF-kB (Amphimedon queenslandica, UniProt A9Y5G7 2-389)
T5 sequence: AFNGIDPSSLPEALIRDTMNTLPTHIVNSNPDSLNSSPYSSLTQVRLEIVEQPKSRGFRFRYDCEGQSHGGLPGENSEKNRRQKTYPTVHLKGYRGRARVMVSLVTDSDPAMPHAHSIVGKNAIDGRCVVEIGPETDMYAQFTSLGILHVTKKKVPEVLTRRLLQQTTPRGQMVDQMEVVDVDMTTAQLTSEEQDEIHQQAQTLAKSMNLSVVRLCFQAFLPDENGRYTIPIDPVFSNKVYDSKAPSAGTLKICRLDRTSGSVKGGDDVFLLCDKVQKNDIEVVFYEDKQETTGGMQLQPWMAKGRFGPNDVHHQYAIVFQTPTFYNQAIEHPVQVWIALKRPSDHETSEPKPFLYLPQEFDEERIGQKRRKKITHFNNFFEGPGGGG

| Sequence | binding signal (GST-Ap-NF-kB RHD) [z-score] | binding signal [1] [z-score] | binding signal (GST-Co-NF-kB) [z-score] | binding signal (GST-Dm-Relish) [z-score] | binding signal (GST-Aq-NF-kB) [z-score] |
| --- | --- | --- | --- | --- | --- |
| CCGATTAACATCAATCCCCCCCGTGATGTTAATCGGGTCTTGATTCGCTTGACGCTGCTG | 6.49 | 4.68 | 7.66 | 6.77 | 5.33 |
| CCGATTAACATCAATACACCCCCTGATGTTAATCGGGTCTTGATTCGCTTGACGCTGCTG | 3.75 | 2.95 | 4.19 | 3.33 | 3.5 |
| CCGATTAACATCAGAATTCCCGCTGATGTTAATCGGGTCTTGATTCGCTTGACGCTGCTG | 3.59 | 4.74 | 3.87 | 3.89 | 3.98 |
| CCGATTAACATCAGGGGAGTTAATGATGTTAATCGGGTCTTGATTCGCTTGACGCTGCTG | 4.13 | 4.06 | 3.34 | 3.14 | 3.63 |
| CCGATTAACATCAAGTAAATCCCTGATGTTAATCGGGTCTTGATTCGCTTGACGCTGCTG | 2.24 | 2.71 | 1.22 | 7.89 | 3.24 |
| CCGATTAACATCAGGGAAAAAACTGATGTTAATCGGGTCTTGATTCGCTTGACGCTGCTG | 2.85 | 4.45 | 5.17 | 5.49 | 5.31 |
| CCGATTAACATCACGGGGTTCCCTGATGTTAATCGGGTCTTGATTCGCTTGACGCTGCTG | 4.82 | 2.58 | 2.51 | 9.28 | 6.02 |
| CCGATTAACATCACGGGAATTTCTGATGTTAATCGGGTCTTGATTCGCTTGACGCTGCTG | 5.46 | 7.5 | 5.53 | 5.6 | 6.28 |
| CCGATTAACATCAGAAATCTCCCTGATGTTAATCGGGTCTTGATTCGCTTGACGCTGCTG | 3.4 | 5.21 | 2.43 | 1.79 | 5.79 |
| CCGATTAACATCAAGGTACCCCCTGATGTTAATCGGGTCTTGATTCGCTTGACGCTGCTG | 5.83 | 2.82 | 4.58 | 2.84 | 3.11 |
| CCGATTAACATCAGGGAAATAACTGATGTTAATCGGGTCTTGATTCGCTTGACGCTGCTG | 2.57 | 4.77 | 3.96 | 4.51 | 6.11 |
| CCGATTAACATCACATTATCCCCTGATGTTAATCGGGTCTTGATTCGCTTGACGCTGCTG | 4.81 | 5.05 | 4.75 | 2.4 | 3.81 |
| CCGATTAACATCAAGGGATCCCCTGATGTTAATCGGGTCTTGATTCGCTTGACGCTGCTG | 8.25 | 5.8 | 4.18 | 9.18 | 6.19 |
